PubChem BioAssay (NCI)
“And” between values parts separate entries of the source, which are not always exact repeats. Identical values can stand only once. This is part of a sample that, as a whole, favours compounds with a hit. Of some 83,000 tested, about 20% had one in any assay.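 48-hour exposure, single concentration, 96-well plates; percent growth endpoint where 0 means no net growth. Active: below 10.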 The source made the active and inactive calls.

Tested on: HL-60(TB) leukemia
Experiment: NCI-60 one-dose screen, 48 h (100 = growth as untreated, 0 = no growth, -100 = all killed)
Conditions: 10 µM unless noted

SMILES | growth
COc1ccc(C)cc1NC(=O)SC(C)C | 94.7% [100 µM] (inactive)
COc1ccc(/C=C(\C#N)c2ccccc2)cc1 | 95.8% (inactive)
Cc1cc(C)c2c(-c3nnc(N)s3)cc(=O)oc2c1 | 98% (inactive)
Oc1c(Br)cc(Br)c2ccc(Cn3cc(-c4ccccc4C(F)(F)F)nn3)nc12 | 0.588% (active)
CC[C@]12C=CCN3CC[C@@]4(c5ccc(OC)cc5N(C)[C@H]4[C@@](O)(C(=O)OC)[C@@H]1OC(=O)CCC(=O)N[C@H](Cc1c[nH]c4ccccc14)C(=O)OC)[C@@H]32 | -25% [100 µM] (active)
Cn1ccc2c(c1=O)C(=O)c1nccc3c1c-2nc1ccccc13 | -67.4% (active)
O=C(Cn1c(=O)sc2nc3ccccc3nc21)Nc1ncc(Cc2cccc(Cl)c2Cl)s1 | 98.3% (inactive)
CCC(CC)COC(=O)c1ccc(O)c(O)c1 | 8.36% (active)
CCOC(=O)c1ccc2[nH]c(-c3ccccc3)cc(=O)c2c1 | 95.3% (inactive)
C=C1[C@@H](O)C[C@H]2C(C)(C)C[C@H](Cl)C[C@]2(C)[C@H]1C[C@H](O)[C@H]1CC(=O)NC1=O | -26% (active)
Cc1ccc(-c2nc3nc(-c4ccc(F)cc4)nc(N4CCNCC4)c3o2)cc1 | -69.1% (active)
CN1C(=O)C(N=Nc2ccc([N+](=O)[O-])cc2)SC1=S (stereo not given) | -4.43% (active) and -10.4% (active)
NCCSC(c1ccccc1)(c1ccccc1)c1ccccc1 | -17.3% (active)
Oc1c(Cl)cc(Cl)cc1/C=N/Nc1nnc(N/N=C/c2cc(Cl)cc(Cl)c2O)c2ccccc12 | -24% (active)
CC(=O)N1N=C(c2ccc(Nc3nc(Nc4ccc(Cl)cc4)nc(Nc4ccc(Cl)cc4)n3)cc2)CC1c1ccco1 (stereo not given) | 93.6% (inactive)
CCCCC1(CC)COC(CCC)OC1 (stereo not given) | 115% (inactive)
COc1ccc(-c2cn[nH]c2-c2ccc(OC)c(O)c2)cc1 | 46.1% (inactive)
CC(CCc1ccc(Cl)c(Cl)c1)NCc1ccc(C(C)(C)C)cc1 (stereo not given) | 46.2% (inactive)

SMILES | growth
COc1cc(C2CC(c3cccc(Nc4ccncc4)c3)=NN2c2ccc(Cl)cc2)cc(OC)c1OC (stereo not given) | -45.2% (active)
Fc1cccc(CNc2c3ccccc3nc3ccccc23)c1F | 76% (inactive)
C=C1C(=O)O[C@H]2[C@H]1CC/C(COC(=O)NCc1cc[nH]c1)=C\CC[C@@]1(C)O[C@@H]21 | -6.94% (active)
Nc1nc(N)c2nc(CNc3ccc(C(=O)NC(CCC(=O)O)C(=O)O)cc3)cnc2n1 (stereo not given) | 35.3% (inactive) and 49.9% (inactive)
COc1cnc2c(c1)C(=O)c1c-2n(CCCN2CCNCC2)c(=O)c2cc(F)ccc12 | -25% (active)
CCNc1nnnn1CC | 111% (inactive)
CCCCC[C@@H]1Cc2cc(O)c(C(=O)O)c3c2[C@H](C[C@]2(OC[C@@H](CC(=O)[C@@](C)(CC)C(=O)OC)[C@@H]2C)O3)O1 | 116% (inactive)
COC(C(=O)[C@@H](O)[C@@H](C)O)[C@@H]1Cc2cc3cc(O[C@H]4C[C@@H](O[C@H]5C[C@@H](O)[C@H](O)C(C)O5)[C@H](O)C(C)O4)cc(O)c3c(O)c2C(=O)[C@H]1O[C@H]1C[C@@H](O[C@H]2C[C@@H](O[C@H]3C[C@@H](OC)[C@H](O)C(C)O3)[C@@H](O)C(C)O2)[C@H](O)C(C)O1 (stereo not given in full) | 81.5% (inactive)
COc1ccc2c(O)c(/C=C3\N=Nc4ccccc43)oc2c1C[C@@H]1CCNC[C@H]1F | 61% (inactive)
CCOC(=O)NCCc1nc2c([nH]1)c(=O)n(C)c(=O)n2C | 124% (inactive)
Cc1ccc(C(=O)c2ccc(C)cc2)cc1 | 92.5% (inactive) and 98.6% (inactive)
Cc1ccc(Sc2oc(-c3ccc(C)cc3)nc2[P+](c2ccccc2)(c2ccccc2)c2ccccc2)cc1 | -45% (active)
COC(=O)[C@H](CC(C)C)NC(=O)NC(=O)NC(=O)CI | 50.7% (inactive)
CC(C)[C@@]12C[C@@H](OC(=O)C3CO3)[C@@](C)(O1)[C@@H]1CC[C@@H](C)[C@H]1[C@@H]2OC(=O)/C=C/c1ccccc1 (stereo not given in full) | 93.3% (inactive)
CCOC(=O)C(=O)C(C(=O)OCC)c1ccccc1 (stereo not given) | 95.6% (inactive)
CCCNc1ccc(C2=NCCCN2)cc1 | 95.5% (inactive)
CN(C)CCCOc1ccccc1NC1=C(Cl)C(=O)C(Nc2ccccc2OCCCN(C)C)=C(Cl)C1=O | -33.1% (active)
